Sm TGR block – qHTS Assay for the Inhibitors of Schistosoma Mansoni Peroxiredoxins; Schistosoma mansoni thioredoxin glutathione reductase (TGR), Q962Y6; purified TGR, DTNB reduction, TNB absorbance 405 nm; Potency, µM (series often up to 114 µM), for the others: top-dose activity change, negative = inhibition, usual class: inhibitors; 3% of 360,000 active; further: potency means the concentration at half of the fitted maximal effect; on the % scale 0 is the no-effect control and ±100 the full control effect; nearly all actives have a fitted effect of over 60% in size
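TGR 20 nM + NADPH 100 uM (dispensed conc.), cpd preinc 15 min RT; start with NADPH (500 uM addition) then DTNB (15 mM addition). Kinetic TNB absorbance, 405 nm filter. Four-parameter Hill fit across titration.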
Pf growth 48h – Primary qHTS for delayed death inhibitors of the malarial parasite plastid, 48 hour incubation; P. falciparum luciferase growth in erythrocytes, 48 h; Potency, µM (doses to about 28.7 µM), for the others: at the highest dose activity change, negative = inhibition, hits mostly inhibitors; 5.9% of 310,000 active; AID 504832, 2011; further: potency means the concentration at half of the fitted maximal effect; on the % scale 0 is the no-effect control and ±100 the full control effect
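Erythrocytes infected with P. falciparum carrying an integrated firefly luciferase reporter (2% hematocrit, 0.1% parasitemia final) were exposed to compounds in RPMI 1640 with 0.5% Albumax at 37 C, 5% CO2. Growth inhibition was scored as reduced luminescence.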
NS1 function inh – qHTS Assay for Inhibitors of Influenza NS1 Protein Function; Potency, µM (top dose mostly 46.1 µM), for the others: top-dose activity, positive = more growth; 0.4% of 270,000 active; calls by dose curve; further: potency means the concentration at half of the fitted maximal effect; actives are rising curves; nearly all actives have a fitted effect of over 50% in size
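OD600 was taken as the measure of yeast growth restored by compound in an NS1-expressing S. cerevisiae strain. Cells had been washed out of glucose medium and diluted 1:100 into galactose -URA medium, pH 6.0.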
Pf growth 96h – Primary qHTS for delayed death inhibitors of the malarial parasite plastid, 96 hour incubation; Potency, µM (series often up to 28.7 µM), for inactives: at the top dose activity change, negative = inhibition, most hits filed as inhibitors; AID 504834, 2011; P. falciparum luciferase reporter growth, 96 h; 6.9% of 320,000 active; further: potency means the concentration at half of the fitted maximal effect; on the % scale 0 is the no-effect control and ±100 the full control effect
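Cell-based qHTS: luciferase-tagged P. falciparum in erythrocytes (2% hematocrit, 0.05% parasitemia final) incubated with compounds for 96 hours, 37 C, 5% CO2; luciferase detection reagent then added and luminescence measured.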
Shiga inhibitor – A qHTS for Small Molecule Inhibitors of Shiga Toxin; AID 2315, 2010; Vero cells, Shiga toxin protein synthesis inhibition reporter; 9.2% of 290,000 active; inhibition, % at 38.7 µM; in the data active means inhibition mostly above about 28%, no sharp cut-off; inactive means mostly below about 43%; further: 0% is about no effect
Cycloheximide cs – Cycloheximide Counterscreen for Small Molecule Inhibitors of Shiga Toxin | cell reporter, cycloheximide protein synthesis inhibition counterscreen | max response, % | 12% of 300,000 active | AID 2314, 2010; in the data active means max response mostly above about 13%, no sharp cut-off; inactive means mostly below about 14%; further: read at 38.3 µM for the half of the compounds with a filed dose; 0% is about no effect
An asterisk follows results filed as active; ? = inconclusive; nt = no result given. An excerpt weighted towards active compounds, which were near 21% of everything screened. Unless noted, the call rests on the fitted dose curve; in most records, active means well fitted curve in the direction sought with a large enough effect; inconclusive means small, poorly fitted or top-dose-only effect, or another doubt; inactive means no such curve, though single readings can be large; an effect the other way counts as inactive or inconclusive.

SMILES	Sm TGR block	Pf growth 48h	NS1 function inh	Pf growth 96h	Shiga inhibitor	Cycloheximide cs
COC(=O)c1cc(C(=O)OC)[nH]n1	9%	-12%	-2%	?	14	-5
CCS(=O)(=O)NCc1ccc2c(c1)cc(C)n2C	-13%	?	11%	6.6µM*	-2	-2
COc1ccccc1C(CNC(=O)c1cccc(S(=O)(=O)Nc2ccc(C)cc2)c1)N1CCCC1 (stereo not drawn)	2%	13µM*	nt	15µM*	nt	nt
Cc1ccc(C(=O)N/N=C\c2ccncc2)s1	9%	47%	-34%	?	53*	40*
COc1ccc(C(=O)c2nc3ccccc3n2C(C)C)cc1OC	28%	-10%	-7%	3%	-7	8
Cc1ccc(-c2cccc(CN3CCN(C4CCN(C(C)C)CC4)C(CCO)C3)c2)o1 (stereo not drawn)	?	10µM*	-2%	35%	-4	-3
CC(=O)Nc1ccc(N/C=C/C(=O)c2ccc(C)cc2)cc1	2%	78%	28%	?	55*	27*
N#Cc1c(Cl)nc(N/N=C/c2ccccc2)c(Cl)c1Cl	-29%	7%	-29%	5.2µM*	3	7
COc1ccc(N2CC2c2ccncc2)cc1 (stereo not drawn)	-1%	6%	24%	-9%	13	5
CCOc1ccccc1C(=O)Nc1ccccc1C(N)=O	-1%	13%	-61%	nt	27	9
Cc1ccc(C(=O)NCC(=O)NCC(=O)OCC(=O)c2ccc(Br)cc2)cc1	-6%	-13%	-7%	59%	5	-2
COc1ccc(NC(=O)CC(c2ccc(F)cc2)c2ccc(OC(C)C)cc2)cc1 (stereo not drawn)	0%	?	-7%	?	-8	-1
CCCCNC(=O)c1ccc2c(c1)N(Cc1ccc(F)cc1)C(=O)c1ccccc1S2=O (stereo not drawn)	6%	nt	nt	nt	nt	nt
Cc1ccc(N2CCN(c3ccc(C)cc3)C2c2cccnc2)cc1	-6%	nt	-6%	1.3µM*	38	19*
CCCCN(CCCC)CC(O)COc1ccc(Br)cc1 (stereo not drawn)	33%	3.7µM*	-7%	3.3µM*	3	-2
COc1ccc(CNC(=O)CN(C(=O)c2csnn2)c2ccc(F)cc2)cc1	-5%	-10%	10%	-2%	-1	-1
CC1=Nc2cc(C(=O)NC3CCCC3)ccc2Sc2ccc(C)cc21	-13%	nt	nt	nt	nt	nt
CCN(CC)C(=O)CSc1nc(N)c(C(=O)Nc2ccc(OC)cc2)s1	0%	13%	6%	0%	-7	12
COc1ccc(CCNc2nc(-c3ccco3)cc(C(F)(F)F)n2)cc1OC	1%	?	-3%	?	-22	-2
CCOC(=O)/C=C/C(=O)Nc1cc(S(=O)(=O)Nc2ccc(OC)cc2)ccc1N1CCOCC1	32µM*	?	nt	?	nt	nt
CC(=O)Oc1ccc(C23CC4CC(CC(C4)C2)C3)cc1C(=O)O	7%	3%	-7%	9%	37*	-3
O=C(Nc1ccc(N2CCOCC2)cc1)c1nc2ccccc2s1	0%	-26%	4%	227%	91*	54*
Cc1nn(S(=O)(=O)c2ccc(F)cc2)c(C)c1S(=O)(=O)N1CCCCCC1	4%	nt	nt	nt	nt	nt
CC(C)(C)c1nc2c(C#N)c(-c3ccc(Cl)cc3)ccn2n1	1%	nt	-49%	?	57	25*
OCCCc1nc2n(n1)C(c1cccs1)C=C(c1ccc(Br)cc1)N2 (stereo not drawn)	25µM*	?	2%	?	18	0
CCCS(=O)(=O)Nc1cccc(-c2cn3ccc(C)cc3n2)c1	1%	nt	nt	nt	nt	nt
COc1cc(/C=C\C(=O)O)cc(S(=O)(=O)N2CCCCCC2)c1OC	?	-10%	24%	?	-4	1
Cc1nc2ccccc2c(=O)n1/N=C/c1ccccc1	26%	63%	-12%	114%	33	4
OC(CN1CCN(c2ccccc2)CC1)c1ccc2c(c1)CCN2 (stereo not drawn)	-6%	39%	?	9.3µM*	-13	6
Cc1nnc(SCC(=O)Nc2sc3c(c2C(=O)c2ccccc2)CCCC3)s1	-19%	2%	9%	-3%	-17	-1
